Assay results from PubChem BioAssay (NCI).
About 83,000 compounds went through this panel and 20% of them were active in at least one assay; those are over-represented in the sample as a whole.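 Results are percent growth after 48 hours of single-concentration exposure. 100 means growth as in untreated cells, lower positive values show inhibition; negative values down to -100 show cell death.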 A number with no mark means an inactive call. Active and inactive are the calls of the source. Rule for the calls: active = growth percent below 10; inactive = the rest.

Tests used:
Assay in all cases: NCI-60 one-dose screen, 48 h (100 = growth as untreated, 0 = no growth, -100 = all killed)
Conditions in all cases: 10 µM unless noted
HCT-15 colon = test system: HCT-15 colon
HT29 colon = test system: HT29 colon
SNB-75 CNS = test system: SNB-75 CNS
SNB-19 CNS = test system: SNB-19 CNS
U251 CNS = test system: U251 CNS
PC-3 prostate = test system: PC-3 prostate
SK-MEL-5 melanoma = test system: SK-MEL-5 melanoma
UACC-62 melanoma = test system: UACC-62 melanoma
LOX IMVI melanoma = test system: LOX IMVI melanoma
SK-MEL-28 melanoma = test system: SK-MEL-28 melanoma

| Structure (SMILES) | growth (HCT-15 colon) | growth (HT29 colon) | growth (SNB-75 CNS) | growth (SNB-19 CNS) | growth (U251 CNS) | growth (PC-3 prostate) | growth (SK-MEL-5 melanoma) | growth (UACC-62 melanoma) | growth (LOX IMVI melanoma) | growth (SK-MEL-28 melanoma) |
| --- | --- | --- | --- | --- | --- | --- | --- | --- | --- | --- |
| CN1C(=C2C(=O)OC(C)(C)OC2=O)CCC1C(=O)NCc1ccc(Cl)cc1Cl (stereo not given) | 101% | 79.5% | 107% | 97.7% | 95.5% | 83% | 91.6% | 86.9% | 93.5% | 93% |
| O=C(N/N=C/[C@@H](O)[C@H](O)[C@H](O)CO)c1ccc(NC(=O)c2cccnc2)cc1 | 103% | 105% | 90.3% | 98.7% | 101% | 101% | 106% | 99.5% | 101% | 103% |
| COc1ccc(-c2cc3c4c(nc5ccccc5c4c2)CC(c2cc(OC)c(OC)c(OC)c2)O3)cc1 (stereo not given) | 45.6% | 45.2% | -30% (active) | 40.1% | 54.8% | 52.3% | 62.6% | 52% | 38.4% | 44% |
| CCCCCCCCCCCCCCCCCCOc1ccc(CC(=O)OCC[N+]2(C)CCCCC2)cc1 | 97.5% | 91.4% | 102% | 87.5% | 91.9% | 92.2% | 100% | 88.8% | 94.7% | 106% |
| O=C(N/N=C/[C@H](O)[C@H](O)[C@H](O)CO)c1ccc(NC(=O)c2cccnc2)cc1 | 106% | 104% | 97.4% | 97.7% | 105% | 96.3% | 104% | 96.2% | 99.1% | 112% |
| Cc1ccc2c(n1)C(=O)C(Cl)=C(Nc1ccccc1C(C)C)C2=O | 27.6% | 106% | 85.7% | 76.7% | 80.4% | 53.9% | 69% | 45.2% | 14.7% | 65.8% |
| C=CCNc1ccc2c3c(cccc13)C(=O)N(N1C(=O)c3cccc4cccc(c34)C1=O)C2=O | 102% | 103% | 90.4% | 99.3% | 95.4% | 106% | 102% | 95.7% | 90.8% | 108% |
| CCOC(=O)/C(C#N)=C\Nc1ccc2ncnc(Nc3ccc(Cl)cc3Cl)c2c1 | 92.7% | 79.4% | 91.3% | 86.4% | 81.4% | 59.3% | 78.3% | 90% | 87.4% | 109% |
| COc1ccc2nc(NC(=O)c3cccnc3Nc3ccc(S(N)(=O)=O)cc3)sc2c1 | 94.2% | 106% | 74.6% | 99.4% | 97.4% | 71.6% | 89.4% | 82.5% | 100% | 116% |
| O=C(/C=C/c1cccc2ccccc12)c1ccc(NC(=O)c2ccccc2CN2C(=O)c3ccccc3C2=O)cc1 | 54.2% | 41.7% | 61.2% | 76.7% | 64.5% | 74% | 87.9% | 69.3% | 60.9% | 96.7% |
| C/C=C(\C)C(=O)N[C@H]1[C@@H](OC(C)=O)C[C@]2(C)C3CC[C@@]4(C)C(CC[C@@H]4C(C)N(C)C)C3CCC2[C@H]1O (stereo not given in full) | 2.88% (active) | 11.3% | 60.3% | 101% | 68.7% | 45% | 5.99% (active) | 13.6% | 16.8% | -35.8% (active) |
| O=C(Nc1c2ccccc2nc2ccccc12)c1ccccc1CN1C(=O)c2ccccc2C1=O | 19.2% | 11.2% | 60.1% | 32.9% | 27.1% | 37.2% | 39.5% | 58.8% | 22% | 56.7% |
| O=c1cc(SCc2ccccc2)nc[nH]1 | 105% | 109% | 93.7% | 107% | 107% | 97.7% | 113% | 108% | 107% | 133% |
| COc1ccc(-c2c(C(=O)NS(C)(=O)=O)n(Cc3cccc(C(F)(F)F)c3)c3ccccc23)cc1 | 79.3% | 97.5% | 85.1% | 93.2% | 91% | 70.7% | 83% | 88.4% | 89.7% | 99.1% |
| Clc1ccc(C(/C=C/c2sc(Cl)nc2Cl)=N/Nc2cc(Cl)cc(Cl)c2)cc1 | 105% | 103% | 101% | 96.4% | 101% | 96.7% | 103% | 88.6% | 98.4% | 105% |
| O=C(CCc1nnc(-c2c(Cl)cccc2Cl)o1)c1nc2ccccc2[nH]1 | 81.5% | 9.39% (active) | 63.4% | 75.1% | 52.5% | 53.1% | 67% | 42.3% | 55.1% | 82.7% |
| Cc1ccc(-c2nn(C)c(=O)c3noc(-c4ccc(C)cc4)c23)cc1 | 32.3% | 9.47% (active) | -21.4% (active) | 32.9% | 27.4% | 26.1% | 21.5% | 38.5% | 44.3% | 70.5% |
| COc1cccc(OC)c1C(=O)N[C@@H]1C(=O)N2[C@@H]1SC(C)(C)[C@@H]2C(=O)O | 108% | 98.9% | 98.9% | 107% | 106% | 86.3% | 105% | 109% | 100% | 105% |
| NCCOc1ncccc1/C=C1\C2C=CC=CC2C2C=CC(F)=CC12 (stereo not given) | 7.3% (active) | 14.4% | 40.3% | 16% | 10.8% | 33.9% | 21.7% | 31.5% | -22.5% (active) | 64.3% |
| CC1=C([Se]CC(OC(=O)[C@@H](CSSC(C)(C)C)NC(=O)OC(C)(C)C)C(=O)NC(C)(C)C)C(=O)c2ccccc2C1=O (stereo not given in full) | -28.6% (active) | -6.98% (active) | -95.8% (active) | -90.8% (active) | -86.5% (active) | -71.6% (active) | -97.6% (active) | -88.1% (active) | -61.9% (active) | -96.3% (active) |
| NS(=O)(=O)c1ccc(-n2nc(C(=O)N/N=C\c3ccc(F)cc3)cc2-c2ccc(Br)cc2)cc1 | 54.3% | 66.4% | 37.4% | 83% | 89% | 72.2% | 87.2% | 64.4% | 74.9% | 77.8% |
| CN1C(=O)CNC(=O)[C@H](NC(=O)c2nc3ccccc3cc2O)CSSC[C@H]1C(=O)NCCCc1nc2ccccc2cc1O | 93.3% | 17.7% | 151% | 100% | 69.1% | 44.7% | 35.2% | 18.9% | -52.4% (active) | 61.9% |
| Oc1ccc(-c2nc3ccc4[nH]ncc4c3c3c2CCCC3)c2cccnc12 | 4.75% (active) | 12.1% | -23.1% (active) | 13.7% | -4.46% (active) | 7.83% (active) | -4.91% (active) | -11.5% (active) | 3.42% (active) | 13.3% |
| CCOC(=O)c1cn2ncnc(Oc3ccc(NC(=O)NCCN(C)C)c(Cl)c3)c2c1C | 23.2% | 7.1% (active) | 99.1% | 82.8% | 70% | 68.6% | 60.9% | 21.7% | 10.3% | 37.6% |
| Cc1ccc2c(-c3cc(-c4ccccc4)nc(N)c3C#N)cc(=O)oc2c1 | 105% | 90.1% | 100% | 94.1% | 100% | 89.2% | 97% | 90.1% | 91.8% | 105% |
| CCCCC1CCCC12NC(=O)NC2=O (stereo not given) | 103% | 110% | 107% | 104% | 99.5% | 95% | 117% | 93.8% | 88.9% | 113% |
